Laboratory results from PubChem BioAssay AID1700 (The Scripps Research Institute Molecular Screening Center, 2009).
Among all 290,000 compounds or so, about 670 (0.23%) were called active.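 How the source made its calls: active means inhibition above a per-plate limit of that plate's mean compound inhibition plus 3 SD (cut at about 60% in these data); inactive means the rest.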 Only a selection was taken, and actives are over-represented in it overall.

Assay: suppression of KLF5 promoter-driven luciferase – DLD-1 cells, luminescence, primary screen (AID 1700);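 further: 0% = DMSO wells and 100% = LY294002 at 200 µM; higher means less KLF5 promoter-driven luciferase light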
Conditions: DLD-1 KLF5 promoter-luciferase reporter, at 5 µM, active compounds read high

inhibition, active:
COc1ccc(CS(=O)/C(Cl)=C(/Cl)C(=O)Nc2ccc(OC)nc2)cc1 (stereo not given) 100%
Cc1ccc(/C=N/NC(=O)COc2ccccc2-c2ccccc2)cc1 77.9%
CN(c1ccc2nc3ccccc3c(=O)n2n1)C1CCCCC1 90.6%
CC[C@H]1CN2CCc3cc(OC)c(OC)cc3[C@@H]2C[C@@H]1C[C@H]1NCCc2cc(OC)c(OC)cc21 106%

inhibition, inactive:
Cc1ccc(CNC(=O)CCS(=O)(=O)c2ccc3c(c2)CC(C)N3C(=O)C2CC2)o1 (stereo not given) -9.9%
CCN1C(=NCCc2cccnc2)N[C@@H](c2ccccc2)C(C(=O)OC)=C1C -22%
CCCOc1ccccc1C1CC(=O)Nc2cc3c(cc21)OCO3 (stereo not given) 46.2%
CC[C@]1(c2ccccc2OC)C(=O)N(C(=O)OC)N1C(=O)OC -7.14%
O=C(N/C(=C\c1ccc(O)cc1)C(=O)N1CCCCC1)c1ccccc1 -7.29%
COc1ccc(S(=O)(=O)Nc2ccc3c(c2)OCO3)cc1Cl -5.73%
CCOC(=O)c1sc(/N=C/Nc2nc(C)c(C(=O)OCC)s2)nc1C 6.72%
COc1cc(C(=O)NC2CCN(Cc3ccccc3)CC2)cc(Cl)c1OC(C)C 0.72%
Cc1ccccc1N1CCN(S(=O)(=O)c2ccc3ccccc3c2)CC1 -6.9%
COc1ccc(NC(=O)CCCN2C(=O)C(c3ccccc3)Oc3cccnc32)cc1 (stereo not given) -1.26%
O=c1[nH]cccc1-c1nc2ccccc2n1Cc1ccc(Cl)cc1 -29.9%
CCOc1ccc(C2C3=C(CCCC3=O)N(CC(=O)O)C3=C2C(=O)CCC3)cc1 0.17%
O=C(Nc1nc2ccc([N+](=O)[O-])cc2s1)c1ccc(S(=O)(=O)N2CCCc3ccccc32)cc1 -18.3%
Cc1csc(NC(=O)CSc2nnc(-c3cccnc3)o2)n1 -90.3%
CN1CCN(C(=O)CCc2nc(-c3ccc(Cl)cc3)no2)CC1 -29.1%
Cc1c(CC(=O)NCC(=O)NCC(=O)O)c(=O)oc2cc3oc4c(c3cc12)CCCC4 -28.3%
CC(C)Oc1ccc(/C=N/NC(=O)c2nnn(-c3nonc3N)c2CN(C)C2CCCCC2)cc1 -15.7%
Cc1cccc(OCC(=O)Nc2ccc(NC(=O)c3ccco3)c(C)c2)c1 -14.3%
O=C(NCCc1ccc(Cl)cc1)C1CCCN1C(=O)NCc1ccccc1 (stereo not given) -14.2%
O=c1[nH]c(NCCO)nnc1Cc1ccc(Cl)cc1 -8.33%
Cc1nn2c(c1-c1ccccc1)N=C(c1ccco1)CC2c1ccccc1 (stereo not given) -26.4%
COc1ccc(NC(=O)C(C)N2c3cccc4cccc(c34)S2(=O)=O)c(OC)c1 (stereo not given) -5.03%
Cc1ccc(-c2cc(=O)c3ccc(Cl)cc3[nH]2)cc1 -4.81%
CCCCCCn1c(CN2CCCCC2)nc2c1c(=O)n(C)c(=O)n2C 0.95%
COc1ccc(C(C)NC(=O)C23CC4CC(CC(C4)C2)C3)cc1 (stereo not given) 13.8%
COc1ccccc1N1CCN(C(=O)c2cc(=O)c3cc(C)ccc3o2)CC1 15.1%
C=CCn1c(=O)c(C(=O)NCc2ccc3c(c2)OCO3)c(O)c2ccccc21 -23.1%
CCOC(=O)C(C)Sc1nc2ccccc2c(=O)n1CC1CCCCC1 (stereo not given) -3.75%
COc1ccccc1C(=O)NC(=S)NC12CC3CC(CC(C3)C1)C2 -5.49%
Cc1cccc(C)c1OCCN1CCOCC1 -15.7%
Cc1cccc(CN2CCC(n3nccc3NC(=O)c3ccccc3C)CC2)n1 -34.2%
COc1ccc(N2CCN(S(=O)(=O)CCNC(=O)C34CC5CC(CC(C5)C3)C4)CC2)cc1 -7.42%
CCn1c(SCC(=O)NC2CC2)nnc1-c1ccncc1 -7.99%
COc1cccc(/C=N/Nc2ccc(Cl)nn2)c1 -91.5%
CCOc1ccccc1CN1CCN(C2CCC2)CC1CCO (stereo not given) 12%
Cc1ccc(CNC(=O)CCNS(=O)(=O)c2ccc(Br)s2)cc1 -6.34%
